Where two headings read alike, the source gives them in different places.
Columns and labels:
AURKB = system: AURKB; parameters: species or system human, MV4-11 + K-562 + COLO205 + SK-N-BE2 + OVCAR-8; settings: read-out: apparent Kd, n = 1
EIF2AK1 = system: EIF2AK1; parameters: species or system human, MV4-11 + K-562 + COLO205 + SK-N-BE2 + OVCAR-8; settings: read-out: apparent Kd, compound concentrations: 100 nM and 1000 nM (sheet 'Samples'), n = 1
STK3 = system: STK3; parameters: species or system human, MV4-11 + K-562 + COLO205 + SK-N-BE2 + OVCAR-8; settings: read-out: apparent Kd; compound concentrations: 100 nM and 1000 nM (sheet 'Samples'), CATDS: 0.22390025297111801; n = 1
STK4 = system: STK4; parameters: species or system human, MV4-11 + K-562 + COLO205 + SK-N-BE2 + OVCAR-8; settings: read-out: apparent Kd; compound concentrations: 100 nM and 1000 nM (sheet 'Samples'), CATDS: 0.27956924002989397; n = 1
CDC42BPB = system: CDC42BPB; parameters: species or system human, MV4-11 + K-562 + COLO205 + SK-N-BE2 + OVCAR-8; settings: read-out: apparent Kd; compound concentrations:100 nM and 1000 nM (sheet 'Samples'); n = 1
CDC42BPG = system: CDC42BPG; parameters: species or system human, MV4-11 + K-562 + COLO205 + SK-N-BE2 + OVCAR-8; settings: read-out: apparent Kd; compound concentrations:100 nM and 1000 nM (sheet 'Samples'); n = 1
PKN1 = system: PKN1; parameters: species or system human, MV4-11 + K-562 + COLO205 + SK-N-BE2 + OVCAR-8; settings: read-out: apparent Kd; compound concentrations:100 nM and 1000 nM (sheet 'Samples'); n = 1
PRKACA = system: PRKACA; parameters: species or system human, MV4-11 + K-562 + COLO205 + SK-N-BE2 + OVCAR-8; settings: read-out: apparent Kd; compound concentrations:100 nM and 1000 nM (sheet 'Samples'); n = 1
PRKACB = system: PRKACB; parameters: species or system human, MV4-11 + K-562 + COLO205 + SK-N-BE2 + OVCAR-8; settings: read-out: apparent Kd; compound concentrations:100 nM and 1000 nM (sheet 'Samples'); n = 1
PRKG1 = system: PRKG1; parameters: species or system human, MV4-11 + K-562 + COLO205 + SK-N-BE2 + OVCAR-8; settings: read-out: apparent Kd; compound concentrations:100 nM and 1000 nM (sheet 'Samples'); n = 1
PRKX = system: PRKX; parameters: species or system human, MV4-11 + K-562 + COLO205 + SK-N-BE2 + OVCAR-8; settings: read-out: apparent Kd; compound concentrations:100 nM and 1000 nM (sheet 'Samples'); n = 1
ROCK1 = system: ROCK1; parameters: species or system human, MV4-11 + K-562 + COLO205 + SK-N-BE2 + OVCAR-8; settings: read-out: apparent Kd; compound concentrations:100 nM and 1000 nM (sheet 'Samples'); n = 1
ROCK2 = system: ROCK2; parameters: species or system human, MV4-11 + K-562 + COLO205 + SK-N-BE2 + OVCAR-8; settings: read-out: apparent Kd; compound concentrations:100 nM and 1000 nM (sheet 'Samples'); n = 1
STK26 = system: STK26; parameters: species or system human, MV4-11 + K-562 + COLO205 + SK-N-BE2 + OVCAR-8; settings: read-out: apparent Kd; compound concentrations:100 nM and 1000 nM (sheet 'Samples'); n = 1
CAMK2B = system: CAMK2B; parameters: species or system human, MV4-11 + K-562 + COLO205 + SK-N-BE2 + OVCAR-8; settings: read-out: apparent Kd; compound concentrations:100 nM and 1000 nM (sheet 'Samples'); n = 1
MAPK14 = system: MAPK14; parameters: species or system human, MV4-11 + K-562 + COLO205 + SK-N-BE2 + OVCAR-8; settings: read-out: apparent Kd; compound concentrations:100 nM and 1000 nM (sheet 'Samples'); n = 1
MAPKAPK2 = system: MAPKAPK2; parameters: species or system human, MV4-11 + K-562 + COLO205 + SK-N-BE2 + OVCAR-8; settings: read-out: apparent Kd; compound concentrations:100 nM and 1000 nM (sheet 'Samples'); n = 1
CAMKK2 = system: CAMKK2; parameters: species or system human, MV4-11 + K-562 + COLO205 + SK-N-BE2 + OVCAR-8; settings: read-out: apparent Kd; compound concentrations: 100 nM and 1000 nM (sheet 'Samples'), CATDS: 3.10077731514018E-2; n = 1
CLK1 = system: CLK1; parameters: species or system human, MV4-11 + K-562 + COLO205 + SK-N-BE2 + OVCAR-8; settings: read-out: apparent Kd; compound concentrations: 100 nM and 1000 nM (sheet 'Samples'), CATDS: 5.1220055062038403E-2; n = 1
CLK4 = system: CLK4; parameters: species or system human, MV4-11 + K-562 + COLO205 + SK-N-BE2 + OVCAR-8; settings: read-out: apparent Kd; compound concentrations: 100 nM and 1000 nM (sheet 'Samples'), CATDS: 6.3001679315381406E-2; n = 1
CSNK1D = system: CSNK1D; parameters: species or system human, MV4-11 + K-562 + COLO205 + SK-N-BE2 + OVCAR-8; settings: read-out: apparent Kd; compound concentrations: 100 nM and 1000 nM (sheet 'Samples'), CATDS: 3.1213203175664998E-2; n = 1
FER = system: FER; parameters: species or system human, MV4-11 + K-562 + COLO205 + SK-N-BE2 + OVCAR-8; settings: read-out: apparent Kd; compound concentrations: 100 nM and 1000 nM (sheet 'Samples'), CATDS: 4.34234720684002E-2; n = 1
GAK = system: GAK; parameters: species or system human, MV4-11 + K-562 + COLO205 + SK-N-BE2 + OVCAR-8; settings: read-out: apparent Kd; compound concentrations: 100 nM and 1000 nM (sheet 'Samples'), CATDS: 0.16140378921040499; n = 1
IGF1R = system: IGF1R; parameters: species or system human, MV4-11 + K-562 + COLO205 + SK-N-BE2 + OVCAR-8; settings: read-out: apparent Kd; compound concentrations: 100 nM and 1000 nM (sheet 'Samples'), CATDS: 3.6183356665864301E-2; n = 1
INSR = system: INSR; parameters: species or system human, MV4-11 + K-562 + COLO205 + SK-N-BE2 + OVCAR-8; settings: read-out: apparent Kd; compound concentrations: 100 nM and 1000 nM (sheet 'Samples'), CATDS: 4.1283599015515197E-2; n = 1
MAPK10 = system: MAPK10; parameters: species or system human, MV4-11 + K-562 + COLO205 + SK-N-BE2 + OVCAR-8; settings: read-out: apparent Kd; compound concentrations: 100 nM and 1000 nM (sheet 'Samples'), CATDS: 0.121038756107581; n = 1
MAPK8 = system: MAPK8; parameters: species or system human, MV4-11 + K-562 + COLO205 + SK-N-BE2 + OVCAR-8; settings: read-out: apparent Kd; compound concentrations: 100 nM and 1000 nM (sheet 'Samples'), CATDS: 0.11476451358793401; n = 1
MAPK9 = system: MAPK9; parameters: species or system human, MV4-11 + K-562 + COLO205 + SK-N-BE2 + OVCAR-8; settings: read-out: apparent Kd; compound concentrations: 100 nM and 1000 nM (sheet 'Samples'), CATDS: 6.9052364835720206E-2; n = 1
NUAK1 = system: NUAK1; parameters: species or system human, MV4-11 + K-562 + COLO205 + SK-N-BE2 + OVCAR-8; settings: read-out: apparent Kd; compound concentrations: 100 nM and 1000 nM (sheet 'Samples'), CATDS: 3.4302390396245802E-2; n = 1
PRKD2 = system: PRKD2; parameters: species or system human, MV4-11 + K-562 + COLO205 + SK-N-BE2 + OVCAR-8; settings: read-out: apparent Kd; compound concentrations: 100 nM and 1000 nM (sheet 'Samples'), CATDS: 3.5974174305942498E-2; n = 1
PRKD3 = system: PRKD3; parameters: species or system human, MV4-11 + K-562 + COLO205 + SK-N-BE2 + OVCAR-8; settings: read-out: apparent Kd; compound concentrations: 100 nM and 1000 nM (sheet 'Samples'), CATDS: 3.1846341330559601E-2; n = 1
PTK2B = system: PTK2B; parameters: species or system human, MV4-11 + K-562 + COLO205 + SK-N-BE2 + OVCAR-8; settings: read-out: apparent Kd; compound concentrations: 100 nM and 1000 nM (sheet 'Samples'), CATDS: 8.6310597132222E-2; n = 1
PTK2 = system: PTK2; parameters: species or system human, MV4-11 + K-562 + COLO205 + SK-N-BE2 + OVCAR-8; settings: read-out: apparent Kd; compound concentrations: 100 nM and 1000 nM (sheet 'Samples'), CATDS: 5.1603916843062203E-2; n = 1
Q6ZSR9 = Q6ZSR9 (human, UniProt Q6ZSR9); parameters: species or system MV4-11 + K-562 + COLO205 + SK-N-BE2 + OVCAR-8; settings: read-out: apparent Kd; compound concentrations: 100 nM and 1000 nM (sheet 'Samples'), CATDS: 3.1507778196600798E-2; n = 1
Chain of Q6ZSR9 (Q6ZSR9 whole entry, looked up): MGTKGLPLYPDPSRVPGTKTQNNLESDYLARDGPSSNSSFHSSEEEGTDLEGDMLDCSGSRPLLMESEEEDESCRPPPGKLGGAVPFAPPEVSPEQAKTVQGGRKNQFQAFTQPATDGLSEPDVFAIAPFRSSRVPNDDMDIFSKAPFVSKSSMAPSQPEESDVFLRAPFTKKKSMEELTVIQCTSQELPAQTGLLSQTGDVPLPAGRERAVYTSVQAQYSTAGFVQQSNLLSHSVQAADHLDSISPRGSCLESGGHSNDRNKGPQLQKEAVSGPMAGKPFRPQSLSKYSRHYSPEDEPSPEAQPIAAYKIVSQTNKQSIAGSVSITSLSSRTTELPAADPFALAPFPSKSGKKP

RPS6KA1 = system: RPS6KA1; parameters: species or system human, MV4-11 + K-562 + COLO205 + SK-N-BE2 + OVCAR-8; settings: read-out: apparent Kd; compound concentrations: 100 nM and 1000 nM (sheet 'Samples'), CATDS: 3.19128363140119E-2; n = 1
TNK1 = system: TNK1; parameters: species or system human, MV4-11 + K-562 + COLO205 + SK-N-BE2 + OVCAR-8; settings: read-out: apparent Kd; compound concentrations: 100 nM and 1000 nM (sheet 'Samples'), CATDS: 0.144330390511521; n = 1
TTK = system: TTK; parameters: species or system human, MV4-11 + K-562 + COLO205 + SK-N-BE2 + OVCAR-8; settings: read-out: apparent Kd; compound concentrations: 100 nM and 1000 nM (sheet 'Samples'), CATDS: 8.7899385258393206E-2; n = 1

Structure (SMILES): COc1cccc(CC(=O)N2CCc3cc(-c4cn(C)c5ncnc(N)c45)ccc32)c1 [GSK2608899A]
- potency estimated from few doses (AURKB; compound concentrations: 100 nM and 1000 nM (sheet 'Samples'), CATDS: 0.23694703885971399): 1340 nM
- potency estimated from few doses (EIF2AK1; CATDS: 0.26763431459408499): 1050 nM
- potency estimated from few doses (STK3): 1510 nM
- potency estimated from few doses (STK4): 966 nM

Structure (SMILES): Cn1ccc2ncnc(Oc3ccc(Nc4nc5ccccc5[nH]4)cc3)c21 [TPKI-72]
- potency estimated from few doses (AURKB; compound concentrations: 100 nM and 1000 nM (sheet 'Samples'), CATDS: 1): 617 nM

Structure (SMILES): CC(C)NCC(Cc1ccccc1)NC(=O)c1cc(Br)c(-c2ccnc3[nH]ccc23)s1.CC(C)NCC(Cc1ccccc1)NC(=O)c1cc(Br)c(-c2ccnc3[nH]ccc23)s1.Cl.Cl (stereo not shown) [GSK1383281A]
- potency estimated from few doses (AURKB; compound concentrations:100 nM and 1000 nM (sheet 'Samples')): 950 nM
- potency estimated from few doses (CDC42BPB): 1320 nM
- potency estimated from few doses (CDC42BPG): 1360 nM
- potency estimated from few doses (PKN1): 840 nM
- potency estimated from few doses (PRKACA): 70.2 nM
- potency estimated from few doses (PRKACB): 102 nM
- potency estimated from few doses (PRKG1): 13.6 nM
- potency estimated from few doses (PRKX): 1100 nM
- potency estimated from few doses (ROCK1): 43.1 nM
- potency estimated from few doses (ROCK2): 48 nM
- potency estimated from few doses (STK26): 1940 nM

Structure (SMILES): FC(F)(F)c1ccccc1-c1cc(-c2c[nH]nc2-c2ccccn2)ccn1 [GW679396X]
- potency estimated from few doses (CAMK2B): 628 nM
- potency estimated from few doses (MAPK14): 845 nM
- potency estimated from few doses (MAPKAPK2): 941 nM

Structure (SMILES): COc1cc(N2CCN(C(C)C)CC2)ccc1Nc1nc(Nc2ccc(F)cc2C(N)=O)c2cc[nH]c2n1 [GSK1220512A]
- potency estimated from few doses (CAMKK2): 2210 nM
- potency estimated from few doses (CLK1): 361 nM
- potency estimated from few doses (CLK4): 213 nM
- potency estimated from few doses (CSNK1D): 2140 nM
- potency estimated from few doses (EIF2AK1; CATDS: 3.5611911741364403E-2): 1180 nM
- potency estimated from few doses (FER): 587 nM
- potency estimated from few doses (GAK): 38 nM
- potency estimated from few doses (IGF1R): 1110 nM
- potency estimated from few doses (INSR): 691 nM
- potency estimated from few doses (MAPK10): 59.2 nM
- potency estimated from few doses (MAPK8): 64.7 nM
- potency estimated from few doses (MAPK9): 172 nM
- potency estimated from few doses (NUAK1): 1380 nM
- potency estimated from few doses (PRKD2): 1130 nM
- potency estimated from few doses (PRKD3): 1930 nM
- potency estimated from few doses (PTK2B): 108 nM
- potency estimated from few doses (PTK2): 354 nM
- potency estimated from few doses (Q6ZSR9): 2040 nM
- potency estimated from few doses (RPS6KA1): 1910 nM
- potency estimated from few doses (TNK1): 44.9 nM
- potency estimated from few doses (TTK): 104 nM
